Measured values as given in PubChem BioAssay (NCATS).
Results filed as inconclusive are left out. Values without a mark were called inactive. The source made the active and inactive calls. Calls come from the whole dose curve; as a rule, active = well fitted cell-killing curve with a large enough effect; inconclusive = small, poorly fitted or top-dose-only effect; inactive = flat fitted curve, though single readings scatter.

Test: Quantitative highthroughput screen to assess conditional lethalithy of NOMO1 cells grown in RPMI1640 with untreated serum (RPMI+s) (AID 1963876); note: nearly all actives have a fitted effect of over 35% in size;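 for viability: 100% = DMSO wells and 0% = empty wells without cells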
Conditions: NOMO1 AML cells in RPMI+serum, CellTiter-Glo viability, 48 h; series mostly up to 45.8 µM; viability: at the top concentration
Outline: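 Each medium arm—HPLM with 10% dialyzed FBS, or RPMI1640 with 5 mM glucose and 10% untreated or dialyzed FBS—was screened against an 11-point, 3-fold compound titration for 48 h at 37 °C, with CellTiter-Glo luminescence as endpoint.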
Potency is the fitted concentration of half-maximal effect.

Structure (SMILES)	viability	Potency
CC(=Cc1ccccc1)C=C1SC(=S)N(CC(=O)O)C1=O	94.7%	–
CC(=O)N1CCN(c2ccc(OCc3nn(C)c(C)c3-c3cccc4c(CCCOc5cccc6ccccc56)c(C(=O)O)n(Cc5cccnc5)c34)cc2)CC1	–	1660 nM (active)
COc1ccc(Nc2nccc(NCCO)n2)cc1	107%	–
C[C@]12CC[C@@H]3c4ccc(O)cc4CC[C@H]3[C@H]1[C@@H](O)[C@@H](O)[C@H]2O	96.9%	–
C[C@@]12C[C@@]3(O)O[C@@H](O1)[C@]1(COC(=O)c4ccccc4)[C@@H]3C[C@@]12O[C@@H]1O[C@H](CO)[C@@H](O)[C@H](O)[C@@H]1O	100%	–
CC(=O)NCCC(=O)N[C@@H](CCC(N)=O)C(=O)N[C@@H](CO)C(=O)N[C@@H](CCC(N)=O)C(=O)N[C@@H](CCC(N)=O)C(=O)N[C@H](C(=O)N[C@@H](Cc1ccccc1)C(=O)N[C@]1(C)CCCCCCC=CCCC[C@@](C)(C(=O)N[C@@H](CCC(N)=O)C(=O)N[C@@H](CC(N)=O)C(N)=O)NC(=O)[C@H](CC(C)C)NC(=O)[C@H](CC(C)C)NC(=O)[C@@H](CCCNC(=N)N)NC(=O)[C@H](Cc2c[nH]c3ccccc23)NC(=O)[C@H](CC(C)C)NC(=O)[C@H](CC(N)=O)NC1=O)[C@H](C)O	103%	–
COC1CCC(N(C(=O)C2CCC(C)CC2)c2cc(C3=CCCCC3)sc2C(=O)O)CC1 (centres undefined)	96.2%	–
O=c1c(-c2ccc(O)cc2)coc2cc(O)cc(O)c12	95.4%	–
CCCCN1CCC(CNC(=O)c2c3n(c4ccccc24)CCCO3)CC1	82.1%	–
CC(=O)N[C@@H]1[C@H](O[C@@H]2c3ccc(c(Cl)c3)Oc3cc4cc(c3O[C@H]3O[C@H](CO)[C@@H](O)[C@H](O)[C@H]3NC(=O)CCCCCCCC(C)C)Oc3ccc(cc3Cl)C[C@H]3NC(=O)[C@H](N)c5ccc(O)c(c5)Oc5cc(O)cc(c5)[C@H](NC3=O)C(=O)N[C@H]4C(=O)N[C@H]3C(=O)N[C@@H]2C(=O)N[C@@H](C(=O)O)c2cc(O)cc(O[C@H]4O[C@H](CO)[C@@H](O)[C@H](O)[C@H]4O)c2-c2cc3ccc2O)O[C@H](CO)[C@@H](O)[C@@H]1O	106%	–
NCc1c[nH]c(=S)n1[C@H]1CCc2c(F)cc(F)cc2C1	74.7%	–
Cc1[nH]c(C=C2C(=O)Nc3ccc(S(=O)(=O)Cc4c(Cl)cccc4Cl)cc32)c(C)c1C(=O)N1CCC[C@H]1CN1CCCC1	91.6%	–
O=c1c(-c2ccc(O)cc2)coc2cc(O[C@@H]3O[C@H](CO)[C@H](O)[C@H](O)[C@H]3O)ccc12	76.1%	–
CC(C)(N)C(=O)N[C@H](COCc1ccccc1)C(=O)N1CCC2(CC1)CN(S(C)(=O)=O)c1ccccc12	89.9%	–
COc1ccc(-c2oc3c(CC=C(C)C)c(OC4O[C@H](CO)[C@@H](O)[C@H](O)[C@@H]4O)cc(O)c3c(=O)c2OC2O[C@@H](C)[C@H](O)[C@@H](O)[C@@H]2O)cc1 (some centres undefined)	99.6%	–
CCOC(=O)O[C@]1(C(=O)OCCl)CC[C@@H]2[C@H]3CCC4=CC(=O)C=C[C@]4(C)[C@@H]3[C@@H](O)C[C@@]21C	102%	–
O=C(c1ccc(C=Cc2n[nH]c3ccccc23)cc1)N1CCNCC1	–	469 nM (active)
N#Cc1ccc(NC(=O)Nc2ccccc2Br)c2n[nH]nc12	102%	–
S=c1nc[nH]c2nc[nH]c12	77.8%	–
CC(=O)N[C@H]1[C@@H]([C@H](O)[C@H](O)CO)OC(C(=O)O)=C[C@@H]1N=C(N)N	99%	–
Cc1c(-c2cccc3c(CCCOc4cccc5ccccc45)c(C(=O)O)n(Cc4cccnc4)c23)c(COc2ccc(N3CCN([S+](=O)([O-])N(C)C)CC3)cc2)nn1C	106%	–
O=C(C=Cc1ccc(O)cc1)c1ccc(O)cc1O	92.8%	–
COC1CCC(C(=O)c2ccc3nc4c(cc3c2)CCCO4)CC1 (centres undefined)	88.8%	–
COc1ccc(-c2c(-c3ccc(O)cc3O)n[nH]c2C)cc1	87.5% [at 92.2 µM]	–
COc1ccc(-c2coc3cc(O)cc(O)c3c2=O)cc1	102%	–
CN1CCN(C2=Nc3cc(Cl)ccc3Nc3ccccc32)CC1	100%	–
Cc1cccc(N(C)C(=S)Oc2ccc3ccccc3c2)c1	95.8%	–
N=C1SC(=Cc2ccc(-c3ccc4c(c3)C(=O)NC4=O)o2)C(=O)N1c1ccc(Br)cc1	93.5%	–
CC(C)(C(=O)NCC(F)(F)C(F)(F)F)C(=O)N[C@@H]1C(=O)Nc2ccccc2-c2ccccc21	–	935 nM (active)
